{"source": "PubChem BioAssay", "note": "The source made the active and inactive calls. No stated cut-off is given here; in the data, active means fold change permeability below about 0.7 or above about 1.3; inactive means in between.", "data": [{"test": "modulators of brain endothelial barrier permeability, primary screen, cell-based, FITC-avidin fluorescence, HTS (AID 1963498); further: test concentration not given here", "conditions": "actives lie on both sides", "values": [{"smiles": "N[C@H](C(=O)O)[C@H](O)C(=O)O", "fold change permeability": "0.9 (inactive)"}, {"smiles": "CC(C)(C)c1ccc(/C=C/C(=O)Nc2ccc3c(c2)OCCO3)cc1", "fold change permeability": "2 (active)"}, {"smiles": "NC(N)=NCc1cccc(I)c1", "fold change permeability": "0.9 (inactive)"}, {"smiles": "N=C(N)c1ccc(N)cc1", "fold change permeability": "1.1 (inactive)"}, {"smiles": "CO[C@H]1O[C@@H]2O[C@@]3(C)CC[C@H]4[C@H](C)CC[C@@H]([C@H]1C)[C@@]24OO3", "fold change permeability": "0.8 (inactive)"}, {"smiles": "CCCNC(=O)NS(=O)(=O)c1ccc(Cl)cc1", "fold change permeability": "0.9 (inactive)"}, {"smiles": "CCc1ccc2c(-c3cccc(Cl)c3)nc(=O)n(CC)c2n1", "fold change permeability": "1.5 (active)"}, {"smiles": "Oc1cc(O)cc(/C=C/c2ccc(O)c(O)c2)c1", "fold change permeability": "0.7 (active)"}, {"smiles": "NC(N)=NCCC[C@H](NC(=O)[C@@H](N)Cc1ccc(O)cc1)C(=O)O", "fold change permeability": "1.2 (inactive)"}, {"smiles": "CCCC(=O)NCCc1csc(-c2ccc(Cl)cc2)n1", "fold change permeability": "1.5 (active)"}, {"smiles": "CCCCCN(CCCCC)C(=O)C(CCC(=O)O)NC(=O)c1ccc(Cl)c(Cl)c1", "note": "(centres undefined)", "fold change permeability": "1.4 (active)"}, {"smiles": "COc1cc2nc(N(C)CCCNC(=O)C3CCCO3)nc(N)c2cc1OC", "note": "(centres undefined)", "fold change permeability": "1 (inactive)"}, {"smiles": "CN1CCc2cccc3c2[C@H]1Cc1ccc(O)c(O)c1-3", "fold change permeability": "1 (inactive)"}, {"smiles": "COc1cccc(OC)c1-c1cc(C(=O)NC2(C(=O)O)C3CC4CC(C3)CC2C4)nn1-c1ccc(C(=O)N(C)CCCN(C)C)cc1C(C)C", "note": "(centres undefined)", "fold change permeability": "0.9 (inactive)"}, {"smiles": "COC(=O)C(C)(N)Cc1ccc(O)cc1", "note": "(centres undefined)", "fold change permeability": "0.8 (inactive)"}, {"smiles": "NCCCCNCCCN", "fold change permeability": "0.7 (active)"}, {"smiles": "CC(C)(C)C(=O)Oc1ccc(S(=O)(=O)Nc2ccccc2C(=O)NCC(=O)O)cc1", "fold change permeability": "0.7 (active)"}, {"smiles": "CC(=O)[C@@]1(O)CC[C@H]2[C@@H]3CCC4=CC(=O)CC[C@]4(C)[C@H]3CC[C@@]21C", "fold change permeability": "1 (inactive)"}, {"smiles": "c1ccc([C@H]2CN3CCSC3=N2)cc1", "fold change permeability": "1.5 (active)"}, {"smiles": "CC(C)=CCc1cc2c(cc1O)oc(=O)c1c3ccc(O)cc3oc21", "fold change permeability": "1.4 (active)"}, {"smiles": "Cn1cc(C(F)(F)F)nc1-c1ccc(OCC(O)CNCCOc2ccc(O)c(C(N)=O)c2)cc1", "note": "(centres undefined)", "fold change permeability": "1.3 (active)"}, {"smiles": "C=C1C(=O)O[C@@H]2[C@H]3O[C@]3(C)CC/C=C(\\C)CC[C@@H]12", "fold change permeability": "1.3 (active)"}, {"smiles": "CCNC(=O)[C@H]1O[C@@H](n2cnc3c(N)nc(NCCc4ccc(CCC(=O)O)cc4)nc32)C(O)[C@H]1O", "note": "(some centres undefined)", "fold change permeability": "1.1 (inactive)"}, {"smiles": "CCc1cccc2c3c([nH]c12)C(CC)(CC(=O)O)OCC3", "note": "(centres undefined)", "fold change permeability": "1.3 (active)"}]}]}
